Experimental findings from paper PMC4336329 (PLoS ONE, 2015) are described below.

Among all 310,000 compounds or so, about 14,000 (4.5%) showed an effect of 50% or more. Effects have a minus sign here. What follows is part of a selection rich in strong results, with near analogues and random picks from the rest.
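Further: peak tail current of the secondary pulse compared with the same well before compound.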

Chain of human ether-à-go-go-related gene (hERG) potassium channel (Q12809 whole entry, looked up): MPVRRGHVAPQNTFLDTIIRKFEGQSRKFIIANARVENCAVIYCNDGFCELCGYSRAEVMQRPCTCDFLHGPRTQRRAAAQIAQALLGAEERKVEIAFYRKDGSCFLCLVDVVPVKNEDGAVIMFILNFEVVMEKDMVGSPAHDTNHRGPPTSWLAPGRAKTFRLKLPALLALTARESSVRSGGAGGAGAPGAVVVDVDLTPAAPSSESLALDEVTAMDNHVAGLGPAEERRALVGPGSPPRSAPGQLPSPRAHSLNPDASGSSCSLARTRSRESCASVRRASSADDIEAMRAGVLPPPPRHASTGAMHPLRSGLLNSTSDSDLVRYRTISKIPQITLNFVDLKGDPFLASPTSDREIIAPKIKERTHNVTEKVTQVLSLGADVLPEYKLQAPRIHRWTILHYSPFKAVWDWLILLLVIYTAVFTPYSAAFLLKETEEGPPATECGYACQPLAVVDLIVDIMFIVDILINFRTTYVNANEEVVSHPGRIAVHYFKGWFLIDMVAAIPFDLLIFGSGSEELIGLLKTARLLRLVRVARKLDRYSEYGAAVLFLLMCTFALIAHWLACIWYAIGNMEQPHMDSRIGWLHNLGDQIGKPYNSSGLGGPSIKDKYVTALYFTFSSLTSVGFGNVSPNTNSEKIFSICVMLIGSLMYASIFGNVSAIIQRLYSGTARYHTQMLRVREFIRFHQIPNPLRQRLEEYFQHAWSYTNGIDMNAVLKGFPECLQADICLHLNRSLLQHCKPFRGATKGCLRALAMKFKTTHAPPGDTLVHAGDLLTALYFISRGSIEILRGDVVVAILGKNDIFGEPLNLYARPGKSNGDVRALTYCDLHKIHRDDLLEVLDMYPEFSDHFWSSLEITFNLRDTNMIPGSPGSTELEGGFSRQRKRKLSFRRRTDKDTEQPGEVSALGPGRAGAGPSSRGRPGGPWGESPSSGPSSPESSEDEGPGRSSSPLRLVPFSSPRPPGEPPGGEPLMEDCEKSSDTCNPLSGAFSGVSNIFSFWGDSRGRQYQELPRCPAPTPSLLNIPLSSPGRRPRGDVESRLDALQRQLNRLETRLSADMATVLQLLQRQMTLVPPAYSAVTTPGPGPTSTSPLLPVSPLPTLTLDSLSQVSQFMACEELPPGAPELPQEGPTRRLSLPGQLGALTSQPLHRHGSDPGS

The assay addresses human ether-à-go-go-related gene (hERG) potassium channel (human, UniProt Q12809). Put plainly: primary screen, population patch clamp on CHO cells stably expressing hERG; higher = less effect of the substance.
Take `Cn1c(O)c(C=NC2C(=O)C3(C)CCC2C3(C)C)c(=O)n(C)c1=O` (stereo not drawn): the “hERG current change (%, negative = inhibition) at 10uM” value is reported as -0.548%.
Take `Cc1c2cnn(CC(=O)NCCCN3CC(C)CC(C)C3)c(=O)c2c(C)n1Cc1ccccc1Cl` (stereo not drawn): the “hERG current change (%, negative = inhibition) at 10uM” value is on record as -36.7%.
Then `C/C(=C\C(=O)c1cccnc1)Nc1ccc(C)c(C)c1`, with -20%; and `Cc1cc(NC(=O)CSc2cc(Cl)ccc2Cl)n(-c2ccccc2)n1`, with -20.2%; and `CC(c1nnc(SCC(=O)NC(=O)NCc2ccco2)n1-c1ccc(Cl)cc1)N(C)C` (stereo not drawn), with -8.66%.
Next, `COC(=O)c1ccc(COc2ccc(C)c(C)c2)o1`: 12.3%; `CCc1ccccc1OC[C@@H](O)CN[C@H]1CCCc2ccccc21.O=C(O)C(=O)O`: -24.7%.
Next, `CCOCc1c(C(=O)NC2CCCCCC2)oc2ccccc12`: 8.56%; `Br.Cn1c(=N)n(CC(=O)c2ccc(F)cc2)c2ccccc21`: -23.2%.
Consider `O=C(NCCCN1CCOCC1)c1cccc(S(=O)(=O)N2CCN(c3ccccc3)CC2)c1`, for which the “hERG current change (%, negative = inhibition) at 10uM” value is -71.8%.
Turning to `CCOC(=O)/C=C1\SCC(=O)N1CC(=O)NC(c1ccccc1)c1ccccc1`, the “hERG current change (%, negative = inhibition) at 10uM” value is -52.2%.
Then `Cc1cc(C)cc(OCCNC(=O)CCc2ccccc2)c1`, with 4.83%.
Next, `C/C(=N\NC(=S)Nc1c(C)cccc1C)c1cc2ccccc2o1`: 15.1%.
Then `CCOC(=O)CNC(=O)c1ccc2[nH]c3c(c2c1)CCCC3`, with 11.5%.
On to `C=CC[n+]1c(C)csc1Nc1cccc(Br)c1.[Br-]`, for which the “hERG current change (%, negative = inhibition) at 10uM” value is -6.64%.
Next, `Cc1ccc2sc(N(CCN(C)C)C(=O)/C=C/c3cccs3)nc2c1C.Cl`: 11.8%.
`O=C(/C=C/c1ccccc1Cl)NCc1ccccc1`: the “hERG current change (%, negative = inhibition) at 10uM” value came out at 10.2%.
For `CC(CNC(=O)CCC(=O)N1CCOc2ccc(Cl)cc21)c1ccccc1` (stereo not drawn), the “hERG current change (%, negative = inhibition) at 10uM” value is -40.6%.
Consider `CC1CCCCC1NC(=O)CSc1ccc([N+](=O)[O-])cc1` (stereo not drawn), for which the “hERG current change (%, negative = inhibition) at 10uM” value was -52.6%.
Then `C/C(Cn1cnc([N+](=O)[O-])n1)=N\NC(=O)c1cccc(F)c1`, with 6.43%; and `O=c1[nH]c(NCCO)nc2c1C1(CCCCC1)Cc1ccccc1-2`, with 7.03%.
Next, `O=C(CN1CCN(c2ccc(Cl)cc2)CC1)NCc1ccccc1`: -51.3%.
Next, `Cc1ccc(NC(=O)O/N=C/c2cccc([N+](=O)[O-])c2)cc1`: -15.8%.
With `COc1ccc(C2=NS(=O)(=O)N(C)C(C(=O)N(C)Cc3ccccc3)=C2)cc1OC`, the “hERG current change (%, negative = inhibition) at 10uM” value is reported as -6.75%.
Next, `O=C(c1cc2ccccc2o1)N1CCN(S(=O)(=O)/C=C/c2ccccc2)CC1`: -30.8%; `Cc1cccn2c(=O)c3cc(C(=O)NCc4cccnc4)c(=N)n(CC4CCCO4)c3nc12` (stereo not drawn): -75.6%; `COc1ccc(F)cc1CN1CCN(CC(=O)N2CCc3ccccc32)CC1`: -48.1%.
Then `CCOc1cc(C(=O)O/N=C(\N)c2ccc([N+](=O)[O-])cc2)cc(OCC)c1OCC`, with -16%.
Then `CCOP(=O)(O)c1cccc(OCCOCCOc2cccc(P(=O)(O)OCC)c2)c1`, with 4.45%; and `COCCN1C(=O)N(c2cccc(C)c2)C(=O)C1CC(=O)Nc1cc(OC)cc(OC)c1` (stereo not drawn), with 10.2%; and `Cc1ccc2c(Cl)cc(Cl)c(OCC(=O)NCCc3ccccn3)c2n1`, with -42.7%.
Take `O=C(c1cc(-c2ccccc2)on1)N1CCN(Cc2ccc3c(c2)OCO3)CC1`: the “hERG current change (%, negative = inhibition) at 10uM” value is -50.1%.
As to `NC(=O)C1CCCc2c1n(Cc1ccccc1)c1ccccc21` (stereo not drawn), the “hERG current change (%, negative = inhibition) at 10uM” value came to -14.7%.
Turning to `O=C(c1cnc2n(c1=O)CCS2)N1CCN(c2ccccc2F)CC1`, the “hERG current change (%, negative = inhibition) at 10uM” value is -5.65%.
Next, `COc1ccc(S(=O)(=O)N2CCc3ccccc32)cc1C(=O)N1CCOCC1`: -0.239%; `Fc1ccc(CSc2nnc3ccc(-c4ccncc4)nn23)cc1`: -70.1%.
Then `CC1CCN(c2ccc3nnc(CCC(=O)NC(C)C)n3n2)CC1`, with 2.67%; and `CCCn1c(-c2cc(OC)c(OC)c(OC)c2)nc2c1c(=O)[nH]c(=O)n2Cc1ccccc1`, with 5.09%; and `CCOC(=O)c1ccc(N2C(=O)CC(C3CCCO3)C2=O)cc1` (stereo not drawn), with -11.2%.
Next, `S=C(Nc1ccc(Br)cc1Cl)NN1CCOCC1`: -8.03%.
As to `NC(=O)C1CCN(C2CC(=O)N(Cc3cccs3)C2=O)CC1` (stereo not drawn), the “hERG current change (%, negative = inhibition) at 10uM” value was 0.931%.
Then `O=C(NC1CC(=O)N(c2ccc(Cl)cc2)C1)N1CCN(C(=O)c2ccco2)CC1` (stereo not drawn), with -91.6%.
For `Cc1ccc2[nH]c3c(NCCCN4CCCC4=O)ncnc3c2c1`, the “hERG current change (%, negative = inhibition) at 10uM” value stood at -13.7%.
Next, `CCCn1c(-c2cccc(F)c2)nc2c1c(=O)[nH]c(=O)n2Cc1ccccc1`: 17.5%; `Cc1cc(Cl)ccc1NC(=O)CN1CCCC1`: 27.1%.
